Screens: PubChem, National Center for Advancing Translational Sciences (NCATS)
D2 ag-1 – human D2 receptor agonism in beta-arrestin assay | P14416 | DiscoveRx PathHunter D2 beta-arrestin, luminescence, 90 min; 100% = 57 uM dopamine signal | activation, % (concentration not given with the values) | 360,000 tested, 0.084% active | AID 624465; in the data active means activation above about 40%; inconclusive means between about 15% and that limit
Target sequence (P14416 whole entry, looked up): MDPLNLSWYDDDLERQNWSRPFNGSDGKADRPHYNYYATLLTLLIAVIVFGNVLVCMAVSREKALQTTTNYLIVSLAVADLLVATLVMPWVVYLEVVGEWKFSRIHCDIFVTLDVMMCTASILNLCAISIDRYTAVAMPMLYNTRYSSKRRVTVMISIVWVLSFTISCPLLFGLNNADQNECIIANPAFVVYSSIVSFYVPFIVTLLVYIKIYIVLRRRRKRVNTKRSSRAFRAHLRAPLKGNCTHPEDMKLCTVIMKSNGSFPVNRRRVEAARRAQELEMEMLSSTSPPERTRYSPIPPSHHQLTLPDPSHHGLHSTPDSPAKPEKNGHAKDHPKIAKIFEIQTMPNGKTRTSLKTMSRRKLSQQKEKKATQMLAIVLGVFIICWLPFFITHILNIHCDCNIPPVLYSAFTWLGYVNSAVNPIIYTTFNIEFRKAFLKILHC
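DiscoveRx PathHunter D2 beta-arrestin cells (2,100/well) attached overnight, then compound-stimulated 90 min at 37 C in HBSS/10 mM HEPES/0.1% Tween-20 buffer; beta-galactosidase complementation read by luminescence after 1 h at ambient temperature. Dopamine 57 uM final (EC100) as control.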
D2 ag-2 – agonists of human D2 dopamine receptor. 340,000 tested, 0.53% active. P14416. HEK293 T-REx D2 cells, calcium flux agonist mode. activation, % at 2 µM;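 active means activation over 3 SD above normal in the single-dose calcium agonist read, cut at about 30% in these data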
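Tetracycline-induced HEK293 Trex cells with D2 receptor force-coupled to calcium signaling, plated overnight at 30 C and loaded with no-wash calcium dye. Calcium flux read kinetically for 180 s after compound addition; responses flag agonists.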
D2 antagonist – antagonists of human D2 dopamine receptor; HEK293 TREx D2 cells, calcium flux, dopamine EC80; inhibition, % at 10 µM; 340,000 tested, 2% active; AID 485344; in the data active means inhibition above about 30%; inactive means below that, where a call was filed
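Inhibition of EC80 dopamine-driven calcium flux, recorded kinetically, defines activity here; cells are a tetracycline-induced HEK293 T-REx line expressing force-coupled D2.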
D2 PAM-1 – positively modulates the human D2 dopamine receptor allosterically | HEK293 T-REx D2, calcium flux, EC20 dopamine potentiation | potentiation, % at 10 µM | 340,000 tested, 0.34% active;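 active means potentiation over 3 SD above the plate norm, cut at about 30% in these data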
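Tetracycline-induced HEK293 T-REx cells force-coupled to calcium signalling expressed D2; compounds were pin-added after a 10 s baseline, read kinetically 180 s, then an EC20 dopamine challenge followed with a further 180 s calcium read.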
D2 PAM-2 – potentiates the human D2 dopamine receptor allosterically; P14416; potentiation, % (concentration not given with the values); 360,000 tested, 0.23% active; DiscoveRx D2 beta-arrestin cells, luminescence, 90 min; 100% = 57 uM dopamine signal; AID 624464; in the data active means potentiation above about 50%; inconclusive means mostly about 30% to 49%
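PathHunter D2 cells, attached overnight at 37 deg C, received compound in DMSO plus dopamine at EC20 (50 nM final) for 90 min at 37 deg C. Beta-arrestin recruitment was read as luminescence after 1 h with detection reagent at ambient temperature.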
Hits are given with their value; i = inactive; ? = inconclusive; nt = no result shown. An excerpt weighted towards active compounds, which were near 2.4% of everything screened.

SMILES	D2 ag-1	D2 ag-2	D2 antagonist	D2 PAM-1	D2 PAM-2
O=c1c2cc(NC(=S)NCCN3CCCCCC3)ccc2nc2n1CCCCC2	i	i	i	i	i
O=C1c2ccccc2S(=O)(=O)c2cc(C(=O)N(c3ccccn3)c3ccccn3)ccc21	i	37	i	i	?
COc1cc(NC(=O)CC2C(=O)N(c3cccc(C)c3)C(=O)N2Cc2ccc(F)cc2)cc(OC)c1 (stereo unspecified)	nt	i	nt	i	nt
COc1ccc(CNC(=O)COC(=O)c2n[nH]c3ccccc23)cc1	i	i	i	i	i
COc1ccc(S(=O)(=O)Nc2ccc(Cc3ccncc3)cc2)cc1C	i	nt	nt	nt	i
CCc1nc2nc(C)c(NS(=O)(=O)c3ccc(Br)s3)c(=O)n2[nH]1	i	i	i	30.6	i
Cc1ccccc1OCC(=O)NCC(=O)N/N=C/c1cccc([N+](=O)[O-])c1	nt	i	i	i	nt
N#C/C(=C/c1ccc(N2CCCCC2)o1)C(=O)Nc1ccc(Cl)cc1	i	110	62	i	i
Cc1cc(NC(=O)c2cc(-c3ccc(OC(C)C)cc3)nc3ccccc23)no1	i	i	i	30	i
O=C(CN1C(=O)c2ccc([N+](=O)[O-])cc2C1=O)NCc1ccc(C(=O)O)cc1	i	i	i	i	51
O=C(CSc1n[nH]c(-c2ccco2)n1)Nc1ccccc1Cl	i	i	30	i	i
CCCN1CCN(CCCNC(=O)c2ccc(CS(=O)c3ccc(OC)cc3)o2)CC1 (stereo unspecified)	i	i	i	i	i
CC(=O)Nc1cccc(NC(=O)C2CC(=O)N(C3CCCCC3)C2)c1 (stereo unspecified)	i	i	i	i	i
COc1ccc(C(C)(C)C)cc1NC(=O)CCc1c(C)noc1C	i	i	63.4	i	i
O=C(Nc1ccccc1)NC1CCN(Cc2c(F)cccc2Cl)CC1	i	i	i	i	i
Cc1nn(-c2ccccc2)c(C)c1C(=O)OCc1ccc(C#N)cc1	i	i	i	i	i
O=C(CCCCCN1C(=O)c2ccccc2C1=O)Nc1ccccc1F	i	i	i	i	i
Nc1ccc(C(=O)OCc2nc3ccccc3s2)cc1	i	nt	nt	nt	i
Nc1nc(CN2CCCCCC2)nc(Nc2ccccc2)n1	i	i	i	i	i
Cc1ccccc1OCCC(=O)N1CCN(S(=O)(=O)c2ccc(Br)cc2)CC1	i	i	54.7	i	i
OCCNCc1c(OCc2ccc(Cl)cc2)ccc2ccccc12	i	i	i	i	i
S=C(c1c[nH]c2ccc(Br)cc12)N1CCOCC1	i	i	38	i	i
CC1OC(OC2C(OC3C(O[C@H]4CC[C@]5(C)C6C=C[C@]78OC[C@@]9(CC[C@@H](C)[C@H](C)C97)[C@H](O)C[C@@]8(C)[C@]6(C)CC[C@H]5C4(C)C)OC(C)C(O)C3O)OC(CO)C(O)C2O)C(O)C(O)C1O (stereo partly specified)	nt	43	32	i	nt
Cc1ccc(-c2nc(S(=O)(=O)c3ccc(F)cc3)c(SCC(=O)NCC3CCCO3)o2)cc1 (stereo unspecified)	i	i	i	36.3	i
CC(C)(C)OC(=O)N1CCC(c2c(C(=O)NCc3ccco3)cnn2-c2ccccc2)CC1	nt	i	nt	i	nt
SMILES	D2 ag-1	D2 ag-2	D2 antagonist	D2 PAM-1	D2 PAM-2
COc1cccc(CNC(=O)C2CCCN(c3nn4cc(-c5ccc(C)cc5)nc4s3)C2)c1 (stereo unspecified)	nt	nt	nt	i	nt
CC(C)CCOP(=O)(c1ccc(N(C)C)cc1)C(O)c1ccc(Cl)cc1Cl (stereo unspecified)	40.4	i	i	i	i
N/C(Cc1ccc(Cl)cc1Cl)=N\OC(=O)c1ccccc1	63	i	i	i	i
CC(=O)Nc1ccc(NC(=O)CSc2ccc3nnc(CCNC(=O)c4ccccc4)n3n2)cc1	i	i	i	i	i
COc1ccc(CCNCCC(c2ccccc2)c2ccccc2)cc1OC	i	nt	nt	nt	i
CCOc1ccccc1/C=C/c1onc(C)c1S(=O)(=O)N1CCC(C(=O)N(CC)CC)CC1	i	i	56.4	i	i
Cc1ccsc1C(=O)Nc1ccccc1N1CCOCC1	i	i	38	i	i
Cc1ccc(CN2C(=O)SC(Nc3ccc(Cl)cc3)C2=O)cc1 (stereo unspecified)	nt	i	nt	i	nt
O=S1(=O)CCOC[C@H](c2ccccc2)N1Cc1ccccc1	i	i	30	i	i
Cc1c(Cl)cccc1NC(=O)Cc1ccc([N+](=O)[O-])cc1	i	i	45	i	i
Cn1c(NCCc2ccncc2)nc2cc(-c3cccc(C(F)(F)F)c3)sc2c1=O	i	nt	nt	nt	i
CC(C)N1CCc2c(sc(NC(=O)CCc3ccccc3)c2C(N)=O)C1	i	i	i	i	i
COc1ccc(/C=C/C(=O)NCC(=O)N/N=C/c2cc(Br)ccc2OCc2ccccc2)cc1	i	i	i	i	i
O=C(CC1SC(=NCC2CCCO2)NC1=O)Nc1cc([N+](=O)[O-])ccc1Cl (stereo unspecified)	i	i	i	i	i
Cc1cccc(Cn2c(C(C)(C)C)cc3cccnc32)c1	i	i	44.8	i	i
Cc1cccc(Oc2nc3ccccn3c(=O)c2/C=C(\C#N)c2nc3ccccc3s2)c1C	nt	i	nt	i	nt
COC1CCCCC1NS(=O)(=O)c1ccc(Cl)cc1 (stereo unspecified)	i	i	31	i	i
CCOc1ccccc1CNC(=O)CCc1c(C)nn(-c2ccc(N3CCCC3)nn2)c1C	nt	i	nt	i	nt
O=C(O)c1cc2c(cc1NC(=O)C1CCCC1)OCCO2	i	i	33.5	i	i
CS(=O)(=O)N(Cc1ccccc1)c1ccc(C(=O)NCC2CCCO2)cc1 (stereo unspecified)	i	i	33	i	i
CCCn1c(CCc2ccccc2)nnc1SCC(=O)N1CCCC1	i	i	i	i	i
CCN(CC(=O)NCc1ccc(F)cc1)C(=O)/C=C/c1ccc(OC)c(S(=O)(=O)NC(C)C)c1	i	i	33.5	i	i
Cc1cccc(C)c1NC(=O)CN1C(=O)C2CC=CCC2C1=O (stereo unspecified)	i	i	57	i	i
COc1ccc([N+](=O)[O-])cc1/C=N/NC(=O)/C(=C\c1cccs1)NC(=O)c1ccccc1	i	i	43	i	i
COc1ccc(-c2cn3nc(N4CCC(C(=O)NCc5ccccc5F)CC4)sc3n2)cc1	nt	i	nt	i	nt
SMILES	D2 ag-1	D2 ag-2	D2 antagonist	D2 PAM-1	D2 PAM-2
CCc1cc(C(=O)Cc2cnn(-c3ccccc3)c2)c(O)cc1O	i	i	i	i	i
O=C(c1ccccc1Cl)N1CCNCC1	i	i	i	i	i
CCN(CC)S(=O)(=O)c1ccc(C(=O)N2CCN(CCN3C(=O)c4cccc5cccc(c45)C3=O)CC2)cc1	nt	i	i	i	nt
COc1ccc(/C(C)=N/NC(=O)c2nnn(-c3nonc3N)c2-c2ccccc2)cc1	i	31	i	i	i
N#C/C(=C\c1ccc(N2CCOCC2)o1)C(=O)NCCc1ccccc1	i	i	46	i	i
CCC(=O)NC1=C(NC(C)c2ccccc2)C(=O)c2ccccc2C1=O (stereo unspecified)	i	i	i	i	?
COc1ccc(C(C)=O)c(OC(=O)c2ccc(OC)c(OC)c2)c1	i	i	i	35.7	i
CN1CCCN(CC(O)COCc2cccs2)CC1 (stereo unspecified)	i	i	i	i	i
COc1ccc(N2CCN(C(=O)Cn3cnc4nc5c(cc4c3=O)CCCC5)CC2)cc1	nt	i	nt	i	nt
